Screens deposited in PubChem BioAssay by several laboratories.
Rows were chosen to be rich in hits. Some 6.9% of all compounds tested hit in one or more screens of this group.
JNK3 inh = blocks human JNK3 kinase activity; purified JNK3 kinase activity, HTS; 0.61% of 60,000 active; inhibition, % at 8 µM; P53779; in the data active means inhibition above about 17%
Target sequence (P53779 whole entry, looked up): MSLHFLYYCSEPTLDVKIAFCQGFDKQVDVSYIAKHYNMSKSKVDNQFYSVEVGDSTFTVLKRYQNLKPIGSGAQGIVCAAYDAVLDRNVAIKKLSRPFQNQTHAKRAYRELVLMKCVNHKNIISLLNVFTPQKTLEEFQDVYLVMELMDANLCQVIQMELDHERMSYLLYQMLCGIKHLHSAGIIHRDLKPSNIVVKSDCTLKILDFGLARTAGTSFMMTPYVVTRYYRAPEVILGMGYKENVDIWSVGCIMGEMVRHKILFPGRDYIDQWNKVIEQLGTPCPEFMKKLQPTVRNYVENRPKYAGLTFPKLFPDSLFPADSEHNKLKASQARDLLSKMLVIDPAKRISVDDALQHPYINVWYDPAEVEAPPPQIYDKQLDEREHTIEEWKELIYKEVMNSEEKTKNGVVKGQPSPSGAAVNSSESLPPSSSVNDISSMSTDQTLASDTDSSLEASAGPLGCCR
Her2 expr inh = inhibitors of human Her2 kinase expression | P04626 | SKBR-3 HER2 protein level, AlphaScreen, 18-24 h; stronger effect = lower value | 0.69% of 65,000 active | HER2 level % of control, % at 10 µM;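 active means HER2 level under 5% of the carrier-only control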
FXIa inh mix = factor XIa (human) inhibition, mixture screen; inhibition, % at 5 µM; P03951; purified FXIa, fluorogenic substrate, pooled mixtures; 0.19% of 62,000 active;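 further: each value is inhibition by a whole ten-compound pool holding the compound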
M1 antag = antagonists of rat M1 muscarinic receptor; CHO-M1 cells, Fluo-4 calcium, ACh EC80 antagonist mode; stronger effect = lower value; B-score at 10 µM; 3.4% of 64,000 active;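 active means calcium fluorescence response, raw or row-and-column corrected B-score, differing from the plate sample mean either way at a set confidence level, mostly lower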
M1 ag = agonists of M1 muscarinic receptor; CHO-M1 cells, Fluo-4 calcium fluorescence, agonist mode; stronger effect = higher value; B-score at 10 µM; 3% of 64,000 active;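 active means fluorescence rise, raw or as B-score row- and column-corrected plate score, outside the 99.7% band of its plate's samples, either direction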
FXIIa inh mix = inhibitors of human coagulation factor XIIa, pooled mixtures. AID 684. P00748. inhibition, % at 5 µM. 0.2% of 62,000 active. purified FXIIa, fluorogenic substrate
M1 antag conf = confirmation of rat M1 muscarinic receptor antagonists; shares compounds with M1 antag; CHO-M1 cells, Fluo-4 calcium, ACh EC80 antagonism; stronger effect = lower value; calcium response (max-min fluorescence) at 10 µM; 43% of 1,700 active; AID 677;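 active means calcium response below the same-plate mean of wells given acetylcholine alone at its 80%-effect dose, minus 3 SD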
mGluR4 antag = acts on human mGluR4 in M1 antagonist selectivity test | shares compounds with M1 antag | CHO-mGluR4 calcium flux, Fluo-4 fluorescence, glutamate EC80; stronger effect = lower value | fluorescence response (max-min) at 10 µM | 0.9% of 1,700 active | AID 678;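 active means fluorescence response below the plate's average for near-maximal glutamate wells, less 3 SD of those wells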;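 further: raw unnormalized fluorescence span taken in the window right after glutamate addition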
Of the large screens only hits and unclear results are named; the others gave an inactive call (follow-up assays come after a bar, where shown). Unless noted, no stated cut-off is given here; in the data, active means inhibition above about 20% (passing the limit was not always enough); inactive means the rest.

CCOC(=O)N1CCN(CC(O)COCC2=CCC3CC2C3(C)C)CC1 (stereo not given)	M1 antag -6.3 | M1 antag conf 456 | mGluR4 antag inactive
CN1CCN(C(=O)c2ccc(COc3ccc(Cl)cc3Cl)cc2)CC1	M1 antag -2.7 | M1 antag conf inactive | mGluR4 antag inactive
Cc1cc(NC(=O)Cn2nnc3sc4c(c3c2=O)CCC(C(C)(C)C)C4)no1 (stereo not given)	none
CCOC(=O)C(NC(C)=O)C(OC(C)=O)c1cccc(N(CCO)CCO)c1 (stereo not given)	none
CC(C)(C)C(=O)N=C1SC2CS(=O)(=O)CC2N1c1ccc2c(c1)OCO2 (stereo not given)	none
CCOC(=O)CC(NC(=O)c1ccco1)c1ccccc1Cl (stereo not given)	none
CC1(C)Cc2c(sc(NC(=O)c3ccco3)c2C#N)CO1	none
COc1ccccc1Nc1nc(N)nc(CN2CCc3ccccc3C2)n1	none (no result: FXIa inh mix, FXIIa inh mix)
OCC#CCSc1nnc(-c2ccncc2)o1	none
CCN(CC)S(=O)(=O)c1ccc2oc(C(=O)NCC3COc4ccccc4O3)c(C)c2c1 (stereo not given)	none (no result: JNK3 inh)
Cc1cc(C)c2c(=O)n(CC(=O)N3CCC(N4CCCCC4)CC3)sc2n1	none
COc1cc(OC)c(NC(=O)CCNS(=O)(=O)c2cc(Br)cnc2N)cc1Cl	M1 antag -6.9 | M1 antag conf inactive | mGluR4 antag inactive
CC(O)C(=O)NCCOCCOCCNC(=O)C(C)O (stereo not given)	none
O=C(Cc1ccccc1)Nc1ccccc1CO	none
CCOC(=O)c1ccc(NC(=O)CSc2nccn2C)cc1	M1 antag -3.3 | M1 antag conf inactive | mGluR4 antag inactive
COc1ccc(OC)c(S(=O)(=O)NCCC2=CCCCC2)c1	M1 antag -2.7 | M1 antag conf 441 | mGluR4 antag inactive
COc1ccc(-c2cn3c(C)c(C(=O)Nc4cccc(C)n4)sc3n2)cc1	none
COCCCNC(=O)CS(=O)(=O)Cc1nc(-c2ccccc2C)oc1C	M1 antag -3 | M1 antag conf inactive | mGluR4 antag inactive
CC(C)N(C(=O)C1CC(=O)OC12CCCCC2)C(C)C (stereo not given)	none (no result: JNK3 inh)
Cc1ccc(N2C(=O)[C@@H]3[C@H](C2=O)C2CCCN2[C@@H]3C(=O)c2ccccc2)cc1 (stereo not given in full)	none (no result: FXIa inh mix, FXIIa inh mix)
CCN(CC)CCN1C(=O)C2C3c4ccccc4C(c4ccccc43)C2C1=O (stereo not given)	M1 antag -3.6 | M1 antag conf inactive | mGluR4 antag inactive
Cc1ccc2nc(NC3=NCN(Cc4ccco4)CN3)nc(C)c2c1	M1 antag -2.9 | M1 antag conf inactive | mGluR4 antag inactive
CCOC(=O)c1[nH]c2ccc(OCC)cc2c1NC(=O)CN1CCN(c2ccccn2)CC1	M1 antag -2.5 | M1 antag conf inactive | mGluR4 antag inactive
COc1ccccc1C(=O)NC(C)C(c1cccs1)N1CCOCC1 (stereo not given)	M1 antag -3.5 (no result: FXIa inh mix, FXIIa inh mix) | M1 antag conf inactive | mGluR4 antag inactive
CCN(CC)C(=O)CSc1nc(C)cc(-c2cccs2)c1C#N	none (no result: JNK3 inh)
CCSc1nnc(NC(=O)C(CC)Oc2ccccc2)s1 (stereo not given)	none
CC1CCCC(C)N1C(=O)CSc1nnc(C2CCCCC2)o1 (stereo not given)	none
Cc1c(C(=O)NCc2ccccc2)oc2ccc(S(=O)(=O)N3CCC4(CC3)OCCO4)cc12	none (no result: JNK3 inh)
O=C1CSC(c2ccccc2F)N1CCN1CCCCC1 (stereo not given)	M1 antag -2.8 | M1 antag conf 481 | mGluR4 antag inactive
CCN1CCN(c2ccc(NC(=O)c3cccc4ncccc34)cc2)CC1	M1 antag -5.1 | M1 antag conf inactive | mGluR4 antag inactive
CCOC(=O)c1[nH]c(=O)[nH]c1COC(=O)c1cc2ccccc2o1	none
C=CCSc1nnc2c(n1)OC(c1cccnc1)N(C(C)=O)c1ccccc1-2 (stereo not given)	M1 antag -4.2 | M1 antag conf 373 | mGluR4 antag inactive
O=C(NC1CCCCC1)n1c(=O)oc2ccccc21	M1 antag -15 | M1 antag conf inactive | mGluR4 antag inactive
COc1cccc2sc(=NC(=O)c3ccc(S(=O)(=O)N4CCOCC4)cc3)n(C)c12	none
COc1cc(C(=O)N2CCN(Cc3ccccc3C(F)(F)F)CC2)cc(OC)c1OC	none
CCOC(=O)CS(=O)(=O)c1ccc2ccccc2c1	none (no result: JNK3 inh)
Cc1ccc(-n2nnc3c(SCC(=O)NCC4CCCO4)ncnc32)cc1 (stereo not given)	M1 antag -2.4 (no result: JNK3 inh) | M1 antag conf inactive | mGluR4 antag inactive
C=CCn1c(SCC(=O)N2CCCC2)nc2cc(C(=O)NCC3CCCO3)ccc2c1=O (stereo not given)	none (no result: JNK3 inh)
CC(=O)Nc1ccc(S(=O)(=O)N2CCN(c3nc(NC4CCCC4)c4ccccc4n3)CC2)cc1	Her2 expr inh -9.2, M1 antag -2.8 | M1 antag conf 514 | mGluR4 antag inactive
Cc1cc(OCC(=O)Nn2cnnc2)ccc1Br	none (no result: FXIa inh mix, FXIIa inh mix)
CCOc1ccc(CNc2ccc3c(c2)nc(C)n3C)cc1	M1 antag -6 | M1 antag conf 448 | mGluR4 antag inactive
CC(C)Oc1ccc(C2/C(=C(/O)c3ccc(F)cc3)C(=O)C(=O)N2CCCN(C)C)cc1 (stereo not given)	none
CCn1c(=O)cc(OCC(=O)Nc2cccnc2)c2ccccc21	M1 antag -1.7 | M1 antag conf inactive | mGluR4 antag inactive
Cc1cccn2c(=O)c3cc(C(=O)NC4CCCC4)c(=N)n(C4CCCC4)c3nc12	M1 antag -4.8 (no result: JNK3 inh) | M1 antag conf 367 | mGluR4 antag inactive
CCc1ccc2nc(NC3=NCN(CCCN4CCOCC4)CN3)nc(C)c2c1	M1 antag -3.7 | M1 antag conf 344 | mGluR4 antag inactive
CCN(CC)C(NC(=O)c1ccccc1)C(=O)c1ccccc1 (stereo not given)	none
O=C(CSc1nc2ccccc2o1)NCCOc1ccccc1	none
Nc1ncc(Br)cc1S(=O)(=O)NCCC(=O)N1CCN(c2ncccn2)CC1	M1 antag -2.9 | M1 antag conf inactive | mGluR4 antag inactive
CSc1nnc2c(n1)OC(c1cccn1C)N(C(C)=O)c1ccccc1-2 (stereo not given)	M1 antag -5.7 | M1 antag conf 158 | mGluR4 antag inactive
COc1ccc(C(=O)NCc2nnc(SC)n2C2CCCCC2)cc1	none
O=C(NCc1ccco1)c1cc2cc3ccc(Cl)cc3nc2o1	M1 antag -2.5 | M1 antag conf inactive | mGluR4 antag inactive
